TDP1 cell CPT = growth inhibition of DT40 Tdp1-/-;hTDP1 cells with camptothecin (screen for TDP1 inhibitors). chicken DT40 Tdp1-/-;hTDP1 cells + 20 nM CPT, ATP luminescence, 48 h. Potency, µM (series often up to 46.2 µM), inactives show at the top dose activity change, negative = growth inhibition, usual class: inhibitors. 420,000 tested, 12% active. AID 686979; further: potency means the concentration at half of the fitted maximal effect; nearly all actives have a fitted effect of over 55% in size
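Chicken DT40 Tdp1-/- cells complemented with human TDP1, 400 cells/well, exposed to compounds plus 20 nM camptothecin for at least 48 h at 37 C; viability read as ATP content by CellTiter-Glo luminescence.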
DT40 TDP1 no CPT = qHTS for Inhibitors of human tyrosyl-DNA phosphodiesterase 1 (TDP1): qHTS in cells in absence of CPT. DT40 Tdp1-/- hTDP1 cells, no CPT, ATP luminescence, 48 h. Potency, µM (highest dose often 46.2 µM), for the others: at the top dose activity change, negative = growth inhibition, most hits filed as inhibitors. 420,000 tested, 15% active; further: potency means the concentration at half of the fitted maximal effect; nearly all actives have a fitted effect of over 55% in size
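A cellular qHTS used chicken DT40 cells lacking endogenous Tdp1 but carrying stably transfected human TDP1. Compounds were applied without camptothecin, and cell growth kinetics were judged by ATP-dependent luminescence after ≥48 hr.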
HT1080-NT tox = kills 2HG-producing HT-1080-NT fibrosarcoma cells; 360,000 tested, 1.6% active; Potency, µM (top dose mostly 46.1 µM), inactives show at the top dose activity, negative = less viability, usual class: cytotoxic; HT-1080-NT fibrosarcoma viability, CellTiter-Glo ATP luminescence, 48 h;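 further: NT is the 2HG producing partner of a matched IDH1 knockdown line; potency means the concentration at half of the fitted maximal effect; 0% = DMSO-treated cells and -100% = media-only wells without cells; nearly all actives have a fitted effect of over 55% in size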
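Fibrosarcoma NT cells, 750 per well in 5% FBS RPMI, were exposed to compound for 48 hours. Viability: CellTiter-Glo luminescence.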
ELG1 repair inh = blocks ELG1-dependent DNA repair in HEK293T cells. HEK293T ELG1-luciferase reporter, luminescence, 16 h; DNA damage induced by 5-fluorouridine. Potency, µM (highest dose often 46.1 µM), for inactives: top-dose activity change, negative = inhibition, actives largely listed as inhibitors. 330,000 tested, 2.3% active. AID 504467; further: potency means the concentration at half of the fitted maximal effect; nearly all actives have a fitted effect of over 55% in size
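Overnight (16 hr) co-exposure of 2,000 cells/well to 5-fluorouridine and compound at 37 °C preceded detection. Luciferase was quantified via ONE-Glo luminescence; loss of signal denotes inhibition.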
IL-1B inflam inh = inflammasome signaling inhibition, IL-1 beta readout; THP-1 LPS/ATP IL-1B secretion, AlphaLISA, 16 h; hits give low values; activity change, % at 57.5 µM; 360,000 tested, 4.7% active; in the data active means activity change below about -50%; inconclusive means mostly about -30% to -49%
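THP-1 cells pretreated 1 hr with compounds (up to 57.5 uM final), then stimulated with LPS (250 ng/mL final) plus ATP (1.25 mM final); secreted IL-1B measured by AlphaLISA after 16 hr, decreased signal indicating inhibition.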
HT1080 IDH1KD tx = toxicity to HT-1080 IDH1 knockdown cells (counter line) | HT-1080 IDH1 knockdown viability, ATP luminescence, 48 h | Potency, µM (doses to about 46.1 µM), inactives show at the top dose activity, negative = toxicity, hits mostly cytotoxic | 360,000 tested, 2% active | AID 686971;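 further: potency means the concentration at half of the fitted maximal effect; 0% = DMSO wells and -100% = cell-free medium wells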
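% activity derives from luminescence (CellTiter-Glo), normalised to DMSO and no-cell wells. HT-1080-IDH1KD cells, 750/well, had 48 h compound exposure at 37 °C.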
Starred values were filed as active, the others as inactive; u = inconclusive; x = not tested or not shown; [ ] = remark or other dose. Hits are enriched below; roughly 19% of the tested compounds scored in any of these assays. Unless noted, the call rests on the fitted dose curve; in most records, active means well fitted curve in the direction sought with a large enough effect; inconclusive means small, poorly fitted or top-dose-only effect, or another doubt; inactive means no such curve, though single readings can be large; an effect the other way counts as inactive or inconclusive. Unless noted, on the % scale 0 is the no-effect control and ±100 the full control effect.

SMILES	TDP1 cell CPT	DT40 TDP1 no CPT	HT1080-NT tox	ELG1 repair inh	IL-1B inflam inh	HT1080 IDH1KD tx
O=C(NCc1cccc(C(F)(F)F)c1)c1cccc(S(=O)(=O)NCc2ccccc2)c1	u	23µM*	0%	u	3	-4%
CCOc1ccc(N=c2scc(-c3ccccc3)n2CCO)cc1	16µM*	23µM*	u	u	-66*	-17%
CCOCCCNC(=O)CN1C(=O)NC(Cc2c[nH]c3ccccc23)C1=O (stereo not given)	-5%	19%	6%	3%	19	5%
O=C1CCCN1c1ccc(C(=O)N(Cc2nnc(-c3ccccc3Cl)o2)C2CC2)cc1	u	u	-8%	-3%	-5	-14%
Cc1ccc(S(=O)(=O)N2CCN(c3nc(-c4cncnc4)nc4ccccc34)CC2)cc1	8.9µM*	10µM*	-1%	x	x	1%
CCN(C(=O)Cn1c(=O)oc2cc(Cl)ccc21)c1cccc(C(F)(F)F)c1	u	-25%	x	x	x	x
CCC(C)Sc1cc(C)c(C#N)c2nc3ccccc3n12 (stereo not given)	18µM*	16µM*	-11%	u	5	-21%
CC1CCN(CCC(=O)Nc2ccc(F)c(F)c2)CC1	0%	-29%	-2%	-2%	-4	0%
COc1ccc(NC(=O)COc2ccc(C(=O)OCC(=O)N(C(C)C)C(C)C)cc2OC)cc1	u	u	-1%	-5%	13	0%
CCOC(=O)C1(Cc2cccc(OC)c2)CCN(CC(O)CO)CC1 (stereo not given)	1%	-2%	6%	-7%	-7	1%
CC(C)(C)c1ccc(C(=O)C2CCCN(C(=O)CCn3cncn3)C2)cc1 (stereo not given)	u	u	0%	-3%	8	-12%
C/C(N=Nc1nc2ccccc2s1)=N\Nc1ccccc1O	9.2µM*	2.6µM*	13µM*	-19%	122	15µM*
Cc1cccc(CNc2ncnc3ccc(-c4ccc5c(c4)OCO5)cc23)c1	u	18µM*	x	12%	x	x
COc1ccc(-n2c(NCCN(C)C)nc3sc4c(c3c2=O)CCCCC4)cc1	u	16µM*	-27%	u	-5	-21%
CCOc1ccc(NCc2cccn2-c2nnc(N3CCC(C(=O)NCCCN4CCCCC4CC)CC3)s2)cc1 (stereo not given)	u	u	-24%	0%	-69*	-19%
CCCCCNC(=O)C(C1CC1)n1c(=O)c(-c2ccccc2)nc2ccccc21 (stereo not given)	u	u	-29%	x	8	-2%
CCOC(=O)c1cc(-c2ccccc2)sc1NC(=O)c1cc(OC)c(OC)c(OC)c1	u	18µM*	3%	u	-4	3%
CC(C)C(=O)N1CCCC1(C)C(=O)Nc1ccc(-n2cccc2)cc1 (stereo not given)	4%	-6%	22%	x	-23	1%
COc1ccc(NC(=O)C(=O)NCC2CCCN2S(=O)(=O)c2cc(C)ccc2C)cc1 (stereo not given)	4.1µM*	2.6µM*	u	u	-3	18µM*
NS(=O)(=O)c1cccc(NC(=O)Cn2nc(C(=O)O)c3ccccc3c2=O)c1	-5%	4%	-1%	5%	-2	-11%
Cc1ccn2c(C(=O)CSc3ccccc3)c(C)nc2c1	8.2µM*	8.2µM*	15%	12%	-8	-1%
CC(C)c1ccc(NC(=O)CCC(=O)NCc2ccco2)cc1	u	u	u	18%	5	u
COc1ccc(CCNC(=O)CSc2nc(C)cc(C)n2)cc1OC	7%	11%	-4%	-2%	9	4%
Cc1cc(C)c(NC(=O)Cn2c(=O)n(CC3CCCO3)c(=O)c3ccccc32)c(C)c1 (stereo not given)	12%	2%	x	x	x	x
Fc1ccccc1/C=N/Nc1ncnc2ccccc12	6.5µM*	15µM*	-7%	u	28	u
SMILES	TDP1 cell CPT	DT40 TDP1 no CPT	HT1080-NT tox	ELG1 repair inh	IL-1B inflam inh	HT1080 IDH1KD tx
Cc1ccccc1CN1N=C(/C=C/c2ccccc2)CCC1=O	-9%	23µM*	0%	u	-13	0%
CCn1c(SCC(=O)Nc2c(C)cccc2C)nnc1-c1nonc1NC(C)=O	-7%	-20%	x	x	x	x
CCCCC[C@H]1CN(Cc2ccc(OC)cc2)C(=O)[C@@H]1CC(=O)NCc1ccccc1	12µM*	11µM*	-12%	-10%	-10	-6%
CC(C)(C)OC(=O)N1CCN(C(=O)OCC2c3ccccc3-c3ccccc32)CC1C(=O)O (stereo not given)	23µM*	u	-5%	x	0	-1%
COc1ccc(S(=O)(=O)NCCc2csc3nc(-c4cccc(C)c4)nn23)cc1F	u	21µM*	x	x	x	x
COCC(=O)Nc1cc(C(=O)N2CCN(c3ccc(Cl)cn3)CC2)c2c(c1)nc(C1CCC1)n2C	-16%[9.04 µM]	-11%	x	x	x	x
c1ccc2[nH]c(SCc3cn4ccccc4n3)nc2c1	-5%	u	22%	0%	-1	16%
CN(C1CCCCC1)S(=O)(=O)c1cn(C)c(=O)n(C)c1=O	-14%	-12%	0%	18%	3	11%
CN(CCOc1ccccc1)C(=S)Nc1ccc(OC(F)F)cc1	-10%	-26%	-1%	u	-58*	-19%
COc1ccc(-c2coc3c(C(=O)Nc4cccnc4)cccc23)c(C)c1	18µM*	8.2µM*	u	x	0	u
Cc1c(C(=O)NCC(C)(C)N2CCOCC2)cnn1-c1ncc2c(n1)-c1ccccc1CCC2	8%	-4%	x	x	x	x
NC(=O)CSc1n[nH]c(=O)n1CCc1ccccc1	9%	1%	21%	11%	5	14%

Source: PubChem BioAssay
